{"source": "PubChem BioAssay (NCATS)", "note": "Inconclusive results are not listed. Entries that show only a call come without a potency. Calls of active or inactive are those of the source. The call rests on the fitted dose curve; in most records, active means well fitted inhibition curve with a large enough effect; inconclusive means small, poorly fitted or top-dose-only effect; inactive means no such curve, though single readings can be large or run the other way.", "data": [{"assay": "P-glycoprotein substrates identified in KB-3-1 adenocarcinoma cell line, qHTS therapeutic library screen (AID 1346986); further: nearly all actives have a fitted effect of over 60% in size", "conditions": "KB-3-1 parental cells viability, CellTiter-Glo, 72 h; series mostly up to 44.5 µM", "outline": "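Counter-screen: cherry-picked hits retested in the KB pair and in HEK-293 pcDNA/MDR-19 cells ± tariquidar. Primary screen used 72 h CellTiter-Glo viability in KB-3-1 and KB-8-5-11.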", "values": [{"smiles": "C/C=C(\\C)C(=O)OC1CC2C(CC=C3CC(OC4CC(OC)C(OC5CC(OC)C(OC6OC(C)C(OC7OC(CO)C(O)C(O)C7O)C(OC)C6O)C(C)O5)C(C)O4)CCC32C)C2(O)CCC(C(C)=O)C12C", "note": "(stereo not given)", "outcome": "inactive [at 9.29 µM]"}, {"smiles": "COc1cc(C)[nH]c(=O)c1CNC(=O)c1c(C)n([C@H](C)C2CCOCC2)c2ccccc12", "Potency": "inactive"}, {"smiles": "O=C(O)c1ccnc2cc(C(OCCN3CCCCC3)c3ccccc3Cl)[nH]c12", "note": "(stereo not given)", "Potency": "inactive"}, {"smiles": "C[C@@H]1C(=O)O[C@H]2[C@H](O)[C@@]34[C@@H]5OC(=O)[C@@]3(O[C@@H]3OC(=O)[C@@H](O)[C@@]34[C@H](C(C)(C)C)[C@H]5O)[C@@]12O", "Potency": "inactive"}, {"smiles": "C1=C2CCCN[C@H]2[C@@H]2C[C@H]1[C@H]1CCCCN1C2", "Potency": "inactive"}, {"smiles": "COCC1OC(=O)c2coc3c2C1(C)C1=C(C3=O)C2CCC(=O)C2(C)CC1O", "note": "(stereo not given)", "Potency": "inactive"}, {"smiles": "CCN1C[C@]2(COC(=O)c3ccccc3N3C(=O)C[C@H](C)C3=O)CC[C@H](OC)[C@@]34[C@@H]5C[C@H]6[C@H](OC)[C@@H]5[C@](O)(C[C@@H]6OC)[C@](O)([C@@H](OC)[C@H]23)[C@@H]14", "Potency": "inactive"}, {"smiles": "COC1=CC(=O)O[C@@H](CCc2ccccc2)C1", "Potency": "inactive"}, {"smiles": "C[C@H]1C(=O)O[C@H]2[C@H](O)[C@]34C5OC(=O)[C@]3(O[C@@H]3OC(=O)[C@H](O)C34[C@H](C(C)(C)C)[C@H]5O)C12O", "note": "(stereo not given in full)", "Potency": "inactive"}, {"smiles": "COC1CC(=O)C23C(=O)NC(CC(C)C)C2C(C)=C(C)C(OO)C3/C=C(\\C)CCC(O)C1O", "note": "(stereo not given)", "Potency": "inactive"}, {"smiles": "COc1cc(C(=O)O[C@H]2[C@@H]3C=CO[C@@H](O[C@@H]4O[C@H](CO)[C@@H](O)[C@H](O)[C@H]4O)[C@@H]3[C@@]3(CO)O[C@@H]23)ccc1O", "Potency": "inactive"}, {"smiles": "CN1C(=O)N(c2ccc(C#N)c(C(F)(F)F)c2)C(=O)[C@]1(CO)c1ccccc1", "Potency": "inactive"}, {"smiles": "CC(C)(C)c1cc(C(C)(C)C)c2c(c1)C(O)(C(F)(F)F)C(=O)O2", "note": "(stereo not given)", "Potency": "inactive"}, {"smiles": "COC1=CC(=O)O[C@@H](/C=C/c2ccccc2)C1", "Potency": "inactive"}, {"smiles": "C=C[C@H]1[C@H](O[C@@H]2O[C@H](CO)[C@@H](O)[C@H](O)[C@H]2O)OC=C2C(=O)OCC[C@H]21", "Potency": "inactive"}, {"smiles": "CC(=O)OC12C(O)C(C)C3(O)C4C=C(C)C(=O)C4CC(CO)=CC3C1C2(C)C", "note": "(stereo not given)", "Potency": "inactive"}, {"smiles": "C[C@]12CC[C@@H](O)C[C@H]1CC[C@@H]1[C@@H]2CC[C@]2(C)C(=O)CC[C@@H]12", "Potency": "inactive"}, {"smiles": "C[C@@]1(C(=O)O)CC[C@]2(C)CC[C@]3(C)C4=CC(=O)c5cc(O)c(O)cc5[C@]4(C)CC[C@@]3(C)[C@@H]2C1", "Potency": "inactive"}, {"smiles": "CCN1CC2(COC)C3[C@@H](OC)C4C1C3(C1C[C@]3(O)[C@H](OC(=O)c5ccccc5)C1[C@]4(OC(C)=O)[C@@H](O)[C@@H]3OC)[C@H](OC)C[C@H]2O", "note": "(stereo not given in full)", "Potency": "inactive"}, {"smiles": "CC1=C2C(=O)C3[C@@H](CC=C4C[C@@H](O)CC[C@@]43C)[C@@H]2CC[C@]12O[C@@H]1C[C@H](C)CN[C@H]1[C@H]2C", "note": "(stereo not given in full)", "Potency": "inactive"}, {"smiles": "CCC1NC(=O)C2C(Cl)C(Cl)CN2C(=O)C(C(C)O)NC(=O)CC(c2ccccc2)NC(=O)C(CO)NC1=O", "note": "(stereo not given)", "Potency": "inactive"}, {"smiles": "CC1=CC2/C=C(\\C)CCC(O)C3OC(C)(C)OC3CC(=O)OC23C(=O)NC(CC(C)C)C3C1C", "note": "(stereo not given)", "Potency": "inactive"}, {"smiles": "COc1c(C(C)C)cc2c(c1O)[C@@]1(C(=O)O)CCCC(C)(C)C1CC2", "note": "(stereo not given in full)", "Potency": "inactive"}, {"smiles": "COC(=O)C1(C)CCC(O)C2(C)c3c(O)cc(C(C)C)cc3C(O)C(OC(C)=O)C12", "note": "(stereo not given)", "Potency": "inactive"}, {"smiles": "CC(N)Cc1c[nH]c2ccccc12", "note": "(stereo not given)", "Potency": "inactive"}, {"smiles": "Cc1c(Cl)cccc1S(=O)(=O)Nc1nc(CC(=O)N2CCN(C)CC2)cs1", "Potency": "inactive"}, {"smiles": "CCCN1CCO[C@H]2c3cc(O)ccc3OC[C@@H]21", "Potency": "inactive"}, {"smiles": "CCCCCCn1c(=O)c(C(=O)Nc2ccc(C(=O)OCCC)cc2)c(O)c2ccccc21", "outcome": "inactive [at 9.29 µM]"}, {"smiles": "C/C=C(\\C)C(=O)O[C@H]1[C@H](OC(C)=O)[C@]2(CO)[C@H](O)[C@H](O)[C@]3(C)C(=CCC4[C@@]5(C)CC[C@H](O[C@@H]6O[C@H](C(=O)O)[C@@H](O)[C@H](O[C@@H]7OC[C@H](O)[C@H](O[C@@H]8OC[C@H](O)[C@H](O)[C@H]8O)[C@H]7O)[C@H]6O[C@@H]6O[C@H](CO)[C@@H](O)[C@H](O)[C@H]6O)C(C)(C)C5CC[C@]43C)[C@@H]2CC1(C)C", "note": "(stereo not given in full)", "outcome": "inactive [at 9.29 µM]"}, {"smiles": "C=C(CO)C(=O)O[C@H]1C/C(C)=C/CC/C(CO)=C/[C@H]2OC(=O)C(=C)[C@H]12", "Potency": "inactive"}]}]}
